Shown are actives, neighbours in structure and some others; about 1.6% of the full set was active somewhere.
KCNQ2 enhance = KCNQ2 (rat) channel potentiation. O88943. CHO-K1 KCNQ2, FluxOR thallium flux fluorescence; stronger effect = higher value. B-score at 10 µM. 310,000 compounds, 0.54% hits;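 active = fluorescence ratio B-score at least 3 SD of library B-scores, with initial fluorescence B-score within 3 of them, cut at about 5.3 in these data; same plate scores as AID 2156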;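 note: B-score of peak minus minimum over baseline fluorescence ratio after K+ and Tl+ stimulus; positive B-score means potentiation of KCNQ2 with more thallium influx and brighter signal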
KCNQ2 block = blocks the rat KCNQ2 potassium channel. 310,000 compounds, 1.1% hits. CHO-K1 KCNQ2, FluxOR thallium flux, 20 min; stronger effect = lower value. B-score at 10 µM. O88943;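 active = fluorescence ratio B-score at most minus 3 library SDs, with starting brightness B-score within 2 library SDs, cut at about -5.5 in these data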
Kir21 confirm = confirmation of mouse Kir2.1 potassium channel inhibitors | 2,300 compounds, 41% hits | shares compounds with KCNQ2 enhance | Tl flux remaining, % of negative control (stronger effect = lower value), % at 10 µM | Kir2.1-expressing cells, FluxOR thallium flux fluorescence; stronger effect = lower value;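 active = Primary-screen hit whose thallium flux fell at least 3 control SD below untreated wells in both duplicates, with normal baseline fluorescence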
HEK293 ctr = counter-screen for Kir2.1 inhibitors: effect in parental HEK293 cells | FluxOR thallium flux fluorescence; 0% = unstimulated blank wells | FluxOR signal as % of negative control (100 = no effect), % at 10 µM | 2,300 compounds, 19% hits | shares compounds with KCNQ2 enhance | AID 2105;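 active = dye signal at least 3 control SD above or below untreated wells in both duplicates, raw fluorescence within 3, either direction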;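 note: percent is based on the flux ratio of peak minus minimum fluorescence over baseline F0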
CHO-K1 ctr = counter-screen for KCNQ2 potentiators: effect in parental CHO-K1 cells. shares compounds with KCNQ2 enhance. FluxOR thallium flux fluorescence; zero = vehicle mean+3SD, 100% = vehicle-minus-blank window. activity increase over 3SD of controls, % at 10 µM. 1,200 compounds, 43% hits. AID 2282;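 active = signal rise of at least 3 SD above the untreated control mean, in both duplicate wells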;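 note: counter screen of KCNQ2 potentiator hits so any rise reflects channel-independent effects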
KCNQ1 pot spec = selectivity of KCNQ2 potentiators: effect on human KCNQ1; shares compounds with KCNQ2 enhance; activation over 3SD threshold, % at 10 µM; 1,200 compounds, 28% hits; CHO KCNQ1 stable, FluxOR thallium flux fluorescence; beyond 3SD, as % of vehicle-control signal;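 active = fluorescence ratio rise of at least 3 SD of vehicle wells above their mean, in both replicate wells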
Target sequence (P51787 whole entry, looked up): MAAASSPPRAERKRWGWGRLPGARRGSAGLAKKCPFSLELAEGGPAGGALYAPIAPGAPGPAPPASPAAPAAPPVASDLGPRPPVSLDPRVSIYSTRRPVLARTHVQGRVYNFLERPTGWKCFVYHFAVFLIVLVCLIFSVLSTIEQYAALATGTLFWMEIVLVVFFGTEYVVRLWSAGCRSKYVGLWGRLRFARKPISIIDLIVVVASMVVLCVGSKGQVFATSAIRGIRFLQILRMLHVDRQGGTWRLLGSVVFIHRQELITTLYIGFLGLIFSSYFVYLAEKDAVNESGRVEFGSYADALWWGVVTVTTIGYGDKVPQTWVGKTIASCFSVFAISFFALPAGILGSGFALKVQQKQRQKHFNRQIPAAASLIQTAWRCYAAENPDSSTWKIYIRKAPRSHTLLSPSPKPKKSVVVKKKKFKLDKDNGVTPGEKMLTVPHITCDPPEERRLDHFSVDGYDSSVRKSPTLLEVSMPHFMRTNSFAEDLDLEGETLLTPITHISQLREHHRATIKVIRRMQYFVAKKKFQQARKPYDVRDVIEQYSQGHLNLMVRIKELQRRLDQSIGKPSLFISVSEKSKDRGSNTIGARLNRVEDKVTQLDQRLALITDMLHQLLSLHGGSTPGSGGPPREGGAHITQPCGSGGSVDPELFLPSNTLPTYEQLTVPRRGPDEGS
KCNQ2 pot confirm = rat KCNQ2 channel potentiator confirmation; shares compounds with KCNQ2 enhance; CHO-KCNQ2 cells, FluxOR thallium flux fluorescence; potentiation, less the hit threshold, % at 10 µM; 1,200 compounds, 68% hits;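 active = fluorescence ratio rising 3 SD or more over the vehicle control mean in both replicates, plus primary screen hit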;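 note: peak minus minimum thallium fluorescence divided by baseline after K/Tl stimulus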
Kir2-1 sel = mouse Kir2.1 off-target activity of KCNQ2 potentiators | shares compounds with KCNQ2 enhance | HEK293 Kir2.1, FluxOR thallium flux fluorescence | activity over 3SD threshold, % at 10 µM | 1,200 compounds, 2% hits | AID 2345;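 active = fluorescence ratio rise of at least 3 SD above the vehicle-control mean, seen in both replicates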
KCNQ2 W236L MoA = potentiates the retigabine-insensitive rat KCNQ2 W236L mutant channel. AID 2558. CHO KCNQ2-W236L, automated patch clamp current. 940 compounds, 10% hits. current increase over 3SD of negative controls (%), stronger effect = higher value, % at 25 µM. shares compounds with KCNQ2 enhance;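 active = current increase at least 3 SD of the untreated controls above them in both duplicate recordings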
Large screens that a line does not name were inactive (follow-up assays come after a bar, where shown).

COc1ccc(-c2nc(CS(=O)CC(=O)NC3CCCc4ccccc43)c(C)o2)cc1OC (stereo unspecified)	none (no result: KCNQ2 enhance)
COc1ccc(CN(C)CC2CCCN(CCc3ccccc3C)C2)cc1O (stereo unspecified)	none | Kir21 confirm 40.0% | HEK293 ctr inactive
O=C1CCC(C(=O)N2CCCC(Nc3ccc(F)cc3)C2)=NN1 (stereo unspecified)	none (no result: KCNQ2 enhance)
CCCCn1c(N)c(N(CC(C)C)C(=O)C2CCCO2)c(=O)[nH]c1=O (stereo unspecified)	none (no result: KCNQ2 enhance)
O=C(CN(Cc1ccco1)C(=O)CNS(=O)(=O)c1ccc(F)cc1)NCc1ccco1	none (no result: KCNQ2 enhance)
Cc1ccc(CN2CCC(c3nc4ccc(Cl)cc4[nH]3)CC2)cc1	none (no result: KCNQ2 enhance) | Kir21 confirm 26% | HEK293 ctr inactive
CN(C)C(=O)c1cc(Cl)ccc1Sc1cc(Cl)ccc1Cl	none (no result: KCNQ2 enhance)
CC(/C=C1\SC(=S)N(NC(=O)c2ccncc2)C1=O)=C\c1ccccc1	none
COc1ccc(/C=N/NC(=O)c2ccoc2C)cc1CN1CCN(c2ccc(F)cc2)CC1	none
COc1ccc(CN(C)CC(O)COC(c2ccc(OC)cc2)c2ccc(OC)cc2)cc1 (stereo unspecified)	none (no result: KCNQ2 enhance) | Kir21 confirm 50% | HEK293 ctr inactive
Cn1c(CNc2nc3ccccc3n2C)nc2ccccc21	none (no result: KCNQ2 enhance)
CC1=NN(C(N)=S)C(=O)C1N=Nc1cccc(Cl)c1C (stereo unspecified)	KCNQ2 enhance 40 | Kir21 confirm inactive | HEK293 ctr inactive | CHO-K1 ctr inactive | KCNQ1 pot spec inactive | KCNQ2 pot confirm 110.3 | Kir2-1 sel inactive | KCNQ2 W236L MoA inactive
CC1CCN(C(=O)CSc2nc(C(C)C)nc3c2c(=O)n(C)c(=O)n3C)CC1	KCNQ2 enhance 27 | Kir21 confirm inactive | HEK293 ctr inactive | CHO-K1 ctr 20.9 | KCNQ1 pot spec inactive | KCNQ2 pot confirm 123.8 | Kir2-1 sel inactive | KCNQ2 W236L MoA inactive
Cc1c(C(=O)NC2CCN(Cc3ccccc3)C2)oc2c(Cl)cccc12 (stereo unspecified)	none (no result: KCNQ2 enhance) | Kir21 confirm inactive | HEK293 ctr inactive
CC(C)CC(=O)/C(=C/c1ccc(N(C)C)cc1)n1cncn1	none
CN1CCN(C2Cc3ccc(F)cc3Sc3cc(F)c(Cl)cc32)CC1 (stereo unspecified)	none (no result: KCNQ2 enhance)
CCN1/C(=C/C=C/C=C/C=C/c2sc3ccccc3[n+]2CC)Sc2ccccc21	none (no result: KCNQ2 enhance)
O=C(CC1CC2CCC1C2)NCc1cccs1 (stereo unspecified)	KCNQ2 enhance 5.3 | Kir21 confirm inactive | HEK293 ctr inactive | CHO-K1 ctr inactive | KCNQ1 pot spec 27 | KCNQ2 pot confirm 13 | Kir2-1 sel inactive | KCNQ2 W236L MoA inactive
Cc1[nH]c2ccc(C(=O)N3CCCC3)cc2c1C	none
COC(=O)n1c(=S)oc2cc(Cl)ccc21	KCNQ2 enhance 8.36 | Kir21 confirm inactive | HEK293 ctr inactive | CHO-K1 ctr 27.5 | KCNQ1 pot spec inactive | KCNQ2 pot confirm inactive | Kir2-1 sel inactive | KCNQ2 W236L MoA inactive
Cc1nc(-c2ccc(F)cc2)c(CC(=O)Nc2ccc(C)c(S(=O)(=O)N3CCOCC3)c2)s1	none (no result: KCNQ2 enhance)
O=C(CSc1nc2ccccc2c(=O)n1CC1CCCCC1)N1CCOCC1	none (no result: KCNQ2 enhance)
Cc1ccc(/C=C/S(=O)(=O)NCC(=O)OCC(=O)Nc2c(F)cccc2F)cc1	none
CC(NCCCOc1cccc2ccccc12)c1ccccc1 (stereo unspecified)	none (no result: KCNQ2 enhance) | Kir21 confirm 14% | HEK293 ctr inactive
Oc1c(Br)cc(Br)cc1C=Nc1cccc2ncccc12	KCNQ2 enhance 14 | Kir21 confirm inactive | HEK293 ctr inactive | CHO-K1 ctr inactive | KCNQ1 pot spec inactive | KCNQ2 pot confirm inactive | Kir2-1 sel inactive | KCNQ2 W236L MoA inactive
CCCCN(C(=O)CCNC(=O)NC12CC3CC(CC(C3)C1)C2)c1c(N)n(CCC)c(=O)[nH]c1=O	none (no result: KCNQ2 enhance)
CCOC(=O)c1sc(NC(=O)c2ccncc2)c(C#N)c1C	none
CCN=C(NCC)SC1CC(=O)N(c2ccccc2)C1=O (stereo unspecified)	none (no result: KCNQ2 enhance)
Cc1ccc(C(C)NC(=S)NCc2ccc(F)cc2)cc1C (stereo unspecified)	KCNQ2 enhance 8.1 | Kir21 confirm 68% | HEK293 ctr inactive | CHO-K1 ctr 0.0 | KCNQ1 pot spec 45 | KCNQ2 pot confirm 33 | Kir2-1 sel inactive | KCNQ2 W236L MoA inactive
CC(C)CNC(=O)c1nc(-c2ccccc2)n(-c2ccccc2)n1	none (no result: KCNQ2 enhance)
COc1cc(CN(C)Cc2cccc3ccccc23)cc([N+](=O)[O-])c1O	none

Screening data: PubChem, Johns Hopkins Ion Channel Center
